# Several values for one entry are separate records, joined by “and”; a condition that tells them apart may be missing. Equal values may be shown once. Records with an inconclusive call do not appear. Unmarked numbers belong to inactive results. Activity calls are given as the source filed them. Calls follow the shape of the dose curve; as a rule, active = well fitted cell-killing curve with a large enough effect in the repeat runs; inconclusive = weak or mixed curves, or effect the other way; inactive = no such curve, though single readings can be large or run the other way.
# Experiment: qHTS assay to identify small molecule antagonists of the glucocorticoid receptor (GR) signaling pathway - cell viability counter screen (AID 720693); also: nearly all actives have a fitted effect of over 55% in size
# Conditions: GR-bla HeLa viability, CellTiter-Glo luminescence, 18 h, with 5 nM dexamethasone present; series mostly up to 58.5 µM; viability change, negative = cytotoxic: at the top concentration
# % is scaled to controls: 0 for no effect and ±100 for the full control effect; potency is read from the fitted curve at half-maximal effect.
Structure (SMILES),"viability change, negative = cytotoxic",Potency
O=C(/C=C/c1ccc(O)c(O)c1)O[C@@H](C(=O)O)[C@@H](OC(=O)/C=C/c1ccc(O)c(O)c1)C(=O)O,-0.117%,
CC(CO)Oc1ccccc1 (configuration not stated),12.2% [at 78.9 µM],
NC(=S)NC(N)=S,0.213%,
O=C1C(c2[nH]c3ccc(S(=O)(=O)O)cc3c2O)=Nc2ccc(S(=O)(=O)O)cc21,,inactive
Cc1c(C)c2c(c(C)c1O)CC[C@@](C)(CCC[C@H](C)CCC[C@H](C)CCCC(C)C)O2,,inactive
O=C(O)c1cccc(C(F)(F)F)c1,-3.79%,
Cc1ccc(C)cc1,33%,
CCCC1CCC(=O)CC1,-5.01%,
C=C(C)c1cccc(C(=C)C)c1,-0.789%,
O=C(O)CCN(C1(C(=O)NO)CCCC1)S(=O)(=O)c1ccc(Oc2ccc(F)cc2)cc1,5.91%,
CCCC(=O)OC(C)(C)Cc1ccccc1,5.81%,
CC(C)CCOC(=O)/C=C/c1ccccc1,2.52% [at 78.9 µM],
CCCCCc1ccc(Cl)cc1,6.76%,
OCC(F)(F)F,-2.44% [at 78.9 µM],
CCCCC(CC)CN1CN(CC(CC)CCCC)CC(C)(N)C1 (configuration not stated),-1.54% [at 27 µM],
COc1cc(/C=C/c2ccccc2)oc(=O)c1,13.3% [at 78.9 µM],
CC(=O)c1ccc(C(C)=O)cc1,-8.47% [at 78.9 µM],
CCOC(=O)Cn1cccc1-c1nc(-c2ccc(OC)cc2)c(-c2ccc(OC)cc2)s1,-13.3%,

Structure (SMILES),"viability change, negative = cytotoxic",Potency
O=C(Oc1ccccc1)Oc1ccccc1,2.51%,
O=C(/C=C/c1ccccc1)OC/C=C/c1ccccc1,-1.59%,
O=C(O)O,4.34% [at 7.04 µM],
O=[N+]([O-])c1ccc(F)c(Cl)c1,2.78%,
FC(F)(F)c1cccc(Cl)c1,6.67%,
Cc1cc(-c2ccc(N=Nc3cc(S(=O)(=O)O)c4ccccc4c3N)c(C)c2)ccc1N=Nc1cc(S(=O)(=O)O)c2ccccc2c1N,-20.8% [at 78.9 µM],
Cc1ccc(C(C)C)cc2c(C)ccc1-2,8.66%,
O=C1OC2(c3ccc(O)cc3Oc3cc(O)ccc32)c2ccc(N=C=S)cc21,5.09% [at 78.9 µM],
CCCCCCCCCCOC(=O)c1ccccc1C(=O)OCCCCCCCC,-9.39%,
CCOC(=O)c1ccc(C2CCC(NC[C@H](O)COc3ccc(O)c(NS(C)(=O)=O)c3)CC2)cc1 (some centres not stated),-11.9%,
c1ccsc1,10.4%,
c1cnccn1,-6.76% [at 78.9 µM],
OC[C@H]1O[C@H](O[C@H]2O[C@H](CO)[C@@H](O)[C@H](O)[C@H]2O)[C@H](O)[C@@H](O)[C@@H]1O,14.7% [at 78.9 µM],
C#CC1(O)CC[C@H]2[C@@H]3CCC4=CCCC[C@@H]4[C@H]3CC[C@@]21C (some centres not stated),3.65% [at 27 µM],
CCCCCCCCCCCCCC[N+](C)(C)Cc1ccccc1,,21.3 µM (active) and 24.9 µM (active)
OCCN1CCN(CCCN2c3ccccc3Sc3ccc(C(F)(F)F)cc32)CC1,-1.62%,
CC1(C)CC(O)CC(C)(C)N1,13.3% [at 78.9 µM],
CCc1cccc(CC)c1NC(=O)CN(CC(=O)O)CC(=O)O,3.09% [at 27 µM],

# Experiment: qHTS assay for identifying genotoxic compounds that show differential cytotoxicity against isogenic chicken DT40 cell lines with known DNA damage response pathways - wild type cell line (AID 743012); also: nearly all actives have a fitted effect of over 60% in size
# Conditions: DT40 wild type chicken cells viability, CellTiter-Glo, 40 h; series mostly up to 68.4 µM; activity change, negative = cytotoxicity: at the top concentration
# Procedure, shortened: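 Viability by ATP luminescence (CellTiter-Glo, 30 min RT) after 40 h compound treatment at 37 C/5% CO2, using 300 parental DNA repair-proficient DT40 cells per well.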
Structure (SMILES),"activity change, negative = cytotoxicity",Potency
O=C(/C=C/c1ccc(O)c(O)c1)O[C@@H](C(=O)O)[C@@H](OC(=O)/C=C/c1ccc(O)c(O)c1)C(=O)O,20.4%,
CC(CO)Oc1ccccc1 (configuration not stated),-0.295% [at 95 µM],
NC(=S)NC(N)=S,,61.1 µM (active)
O=C1C(c2[nH]c3ccc(S(=O)(=O)O)cc3c2O)=Nc2ccc(S(=O)(=O)O)cc21,,inactive
Cc1c(C)c2c(c(C)c1O)CC[C@@](C)(CCC[C@H](C)CCC[C@H](C)CCCC(C)C)O2,,inactive
O=C(O)c1cccc(C(F)(F)F)c1,2.92%,
Cc1ccc(C)cc1,3.02%,
CCCC1CCC(=O)CC1,6.23%,
C=C(C)c1cccc(C(=C)C)c1,5.03%,
O=C(O)CCN(C1(C(=O)NO)CCCC1)S(=O)(=O)c1ccc(Oc2ccc(F)cc2)cc1,8.25%,
CCCC(=O)OC(C)(C)Cc1ccccc1,-0.968%,
CC(C)CCOC(=O)/C=C/c1ccccc1,1.76% [at 95 µM],
CCCCCc1ccc(Cl)cc1,-0.981%,
OCC(F)(F)F,1.65% [at 95 µM],
CCCCC(CC)CN1CN(CC(CC)CCCC)CC(C)(N)C1 (configuration not stated),,10.1 µM (active)
COc1cc(/C=C/c2ccccc2)oc(=O)c1,-2.16% [at 95 µM],
CC(=O)c1ccc(C(C)=O)cc1,-1.64% [at 95 µM],
CCOC(=O)Cn1cccc1-c1nc(-c2ccc(OC)cc2)c(-c2ccc(OC)cc2)s1,0.223%,

Structure (SMILES),"activity change, negative = cytotoxicity",Potency
O=C(Oc1ccccc1)Oc1ccccc1,-0.262%,
O=C(/C=C/c1ccccc1)OC/C=C/c1ccccc1,,17.2 µM (active)
O=C(O)O,-8.76% [at 8.52 µM],
O=[N+]([O-])c1ccc(F)c(Cl)c1,-15.1%,
FC(F)(F)c1cccc(Cl)c1,5.93%,
Cc1cc(-c2ccc(N=Nc3cc(S(=O)(=O)O)c4ccccc4c3N)c(C)c2)ccc1N=Nc1cc(S(=O)(=O)O)c2ccccc2c1N,,0.548 µM (active)
Cc1ccc(C(C)C)cc2c(C)ccc1-2,1.21%,
O=C1OC2(c3ccc(O)cc3Oc3cc(O)ccc32)c2ccc(N=C=S)cc21,-2.49% [at 95 µM],
CCCCCCCCCCOC(=O)c1ccccc1C(=O)OCCCCCCCC,3.68%,
CCOC(=O)c1ccc(C2CCC(NC[C@H](O)COc3ccc(O)c(NS(C)(=O)=O)c3)CC2)cc1 (some centres not stated),,0.356 µM (active)
c1ccsc1,-10.7%,
c1cnccn1,-3.2% [at 95 µM],
OC[C@H]1O[C@H](O[C@H]2O[C@H](CO)[C@@H](O)[C@H](O)[C@H]2O)[C@H](O)[C@@H](O)[C@@H]1O,-1.02% [at 95 µM],
C#CC1(O)CC[C@H]2[C@@H]3CCC4=CCCC[C@@H]4[C@H]3CC[C@@]21C (some centres not stated),,11.4 µM (active) and 13.7 µM (active)
CCCCCCCCCCCCCC[N+](C)(C)Cc1ccccc1,,473 nM (active) and 621 nM (active)
OCCN1CCN(CCCN2c3ccccc3Sc3ccc(C(F)(F)F)cc32)CC1,,3.76 µM (active)
CC1(C)CC(O)CC(C)(C)N1,5.14% [at 95 µM],
CCc1cccc(CC)c1NC(=O)CN(CC(=O)O)CC(=O)O,1.73% [at 31.4 µM],

# — PubChem BioAssay (Tox21)
